Sm TGR inh – S. mansoni TGR enzyme inhibition. AID 485364. actives 3% (n = 360,000). Q962Y6. Potency, µM (doses to about 114 µM), for the others: top-dose activity change, negative = inhibition, most hits filed as inhibitors. purified TGR, DTNB reduction, TNB absorbance 405 nm; further: potency means the concentration at half of the fitted maximal effect; on the % scale 0 is the no-effect control and ±100 the full control effect; nearly all actives have a fitted effect of over 60% in size
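Kinetic colorimetric format: TGR-catalysed, NADPH-driven DTNB reduction monitored via TNB absorbance. Enzyme dispensed at 20 nM; compound exposure 15 min at room temperature before reaction start.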
Pf growth 96h – P. falciparum growth inhibition at 96 hour, primary screen for plastid delayed-death inhibitors; P. falciparum luciferase reporter growth, 96 h; Potency, µM (top dose mostly 28.7 µM), for the others: top-dose activity change, negative = inhibition, most hits filed as inhibitors; actives 6.9% (n = 320,000); AID 504834; further: potency means the concentration at half of the fitted maximal effect; on the % scale 0 is the no-effect control and ±100 the full control effect
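P. falciparum expressing integrated firefly luciferase grown in erythrocytes (2% hematocrit, 0.05% parasitemia final) with compounds for 96 hours at 37 C, 5% CO2. Growth inhibition read as loss of luminescence after adding luciferase detection reagent.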
CHX counter – affects cycloheximide protein synthesis inhibition readout, counter-screen. cell reporter, cycloheximide protein synthesis inhibition counterscreen. max response, %. actives 12% (n = 300,000). AID 2314; in the data active means max response mostly above about 13%, no sharp cut-off; inactive means mostly below about 14%; further: read at 38.3 µM for the half of the compounds with a filed dose; 0% is about no effect
NS1 function inh – blocks influenza NS1 protein function; Potency, µM (doses to about 46.1 µM), for inactives: at the highest dose activity, positive = more growth; actives 0.4% (n = 270,000); calls by dose curve; further: potency means the concentration at half of the fitted maximal effect; actives are rising curves; nearly all actives have a fitted effect of over 50% in size
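OD600 was taken as the measure of yeast growth restored by compound in an NS1-expressing S. cerevisiae strain. Cells had been washed out of glucose medium and diluted 1:100 into galactose -URA medium, pH 6.0.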
Shiga toxin inh – inhibitors of Shiga toxin in Vero cells; inhibition, % at 38.7 µM; actives 9.2% (n = 290,000); Vero cells, Shiga toxin protein synthesis inhibition reporter; in the data active means inhibition mostly above about 28%, no sharp cut-off; inactive means mostly below about 43%; further: 0% is about no effect
Pf growth 48h – P. falciparum growth inhibition at 48 hours (one generation); P. falciparum luciferase growth in erythrocytes, 48 h; Potency, µM (titrated, usually from 28.7 µM), for inactives: top-dose activity change, negative = inhibition, hits mostly inhibitors; actives 5.9% (n = 310,000); further: potency means the concentration at half of the fitted maximal effect; on the % scale 0 is the no-effect control and ±100 the full control effect
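Luciferase-expressing P. falciparum in infected erythrocytes (2% hematocrit, 0.1% parasitemia final) in RPMI 1640/0.5% Albumax were exposed to compound for 48 hours at 37 C, 5% CO2; growth read as luminescence.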
An asterisk follows results filed as active; ? = inconclusive; nt = not tested or not shown; + = active, no number; [ ] = another dose, or the depositor's remark. Compounds with a hit are over-represented: about 21% of the library has one in this group of screens. Unless noted, the call rests on the fitted dose curve; in most records, active means well fitted curve in the direction sought with a large enough effect; inconclusive means small, poorly fitted or top-dose-only effect, or another doubt; inactive means no such curve, though single readings can be large; an effect the other way counts as inactive or inconclusive.

SMILES	Sm TGR inh	Pf growth 96h	CHX counter	NS1 function inh	Shiga toxin inh	Pf growth 48h
O=C(CCn1cnc2onc(-c3ccc(F)cc3)c2c1=O)N1CCN(c2ccccc2)CC1	-1.3%	nt	nt	nt	nt	nt
O=C(Cc1ccccc1)NN1C(=O)C2C3C=CC(C3)[C@@H]2C1=O (some centres undefined)	2.3%	0.0%	-3.2	20.6%	3.3	-6.8%
O=C(Cn1nnc(-c2ccc(F)cc2)n1)N1CCCCC1	nt	0.0%	11.2	4.9%	29.4	9.2%
CNC(=O)c1c(NC(=O)c2nc(SCc3ccc(C)cc3)ncc2Cl)sc2c1CCCC2	-0.6%	nt	nt	nt	nt	nt
O=C(O)c1cccnc1SC1CC(=O)N(c2cccc3ccccc23)C1=O (centres undefined)	?	9.3%	0.8	nt	20.2	12.1%
COc1ccc(-c2nc(CCNC(=O)c3ccco3)cs2)cc1OC	6.0%	?	8.5	?	15.9	?
Cc1nnsc1C(=O)Oc1ccc(C#N)cc1	15.8µM*	nt	nt	nt	nt	nt
CC(=O)c1c(C(C)=O)c(C)n(-c2ccc(C(=O)O)cc2)c1C	0.3%	nt	-1.3	6.0%	7.8	-1.6%
Cc1ncc(C[n+]2csc(CCO)c2C)c(N)n1	?	-12.1%	-1.0	2.2%	-0.7	-6.9%
CCOC(=O)c1ccc(NC(=O)CCc2c(C)n(CC)c3cc(-c4ccccc4OC)nn3c2=O)cc1	5.8%	nt	nt	nt	nt	nt
COc1ccc(CC[N@+]2(C)COc3cc4oc(=O)cc(C)c4cc3C2)cc1OC	nt	nt	nt	-5.3%	nt	nt
O=C(NNC(=O)c1ccco1)c1ccc(NS(=O)(=O)c2cccs2)cc1	-21.5%	-17.9%	nt	nt	nt	-3.0%
CCOc1ccc2nc(NC(=S)N(C)C)sc2c1	-12.7%	?	56.0*	-140.8%	104.2*	nt
CC(NC(=O)Cc1ccc([N+](=O)[O-])cc1)c1ccc2c(c1)OCO2 (centres undefined)	-15.0%	30.5%	0.9	-7.8%	-2.2	?
COc1ccc(N(C(=O)Cn2nnc3ccccc32)C(C(=O)NCc2ccco2)c2ccc(C)o2)cc1 (centres undefined)	?	?	30.3*	-31.9%	29.2	?
Cc1ccc(C)c(N(CC(=O)Nc2ccc(-c3nc4ccc(C)cc4s3)cc2)S(C)(=O)=O)c1	-8.2%	34.8%	27.7*	-2.7%	80.2*	?
COC(=O)c1ccc(Cl)cc1NC(=O)N(C)CCc1c(C)nn(C)c1C	-9.4%	nt	nt	nt	nt	nt
Cc1ccc2ccc(C(Nc3ccccn3)c3ccccc3)c(O)c2n1 (centres undefined)	2.82µM*	-21.3%	0.9	-50.3%	35.6	nt
CCC(C)Nc1nc2c(c(=O)n(C)c(=O)n2C)n1Cc1cccc(C)c1 (centres undefined)	-9.5%	73.6%	-7.2	-2.0%	-6.1	14.7µM*
COc1ccccc1NC(=O)c1ccc(NC(=O)CSc2nnnn2C)cc1	5.62µM*	0.9%	5.1	-11.7%	13.3	?
CSc1ccccc1OCc1cc(C(=O)N2CCCC2c2nonc2C)no1 (centres undefined)	-8.8%	4.6%	47.9*	-18.2%	91.1*	23.3%
CCNC(=S)N/N=C/c1sc(N2CCCCC2)nc1-c1cccs1	7.1%	0.165µM*	30.0*	21.1%	+	0.262µM*
CCOC(=O)c1ccccc1NC(=O)N1CCn2c(C)ccc2C1CC (centres undefined)	7.08µM*	nt	-2.8	-11.3%	-12.4	0.0%
CCN(CC)S(=O)(=O)c1cc(NC(=O)c2cccc(N3C(=O)CCC3=O)c2)ccc1Cl	-4.4%	-11.7%	nt	nt	nt	?
COC(=O)c1c(-c2ccccc2)csc1NC1=NS(=O)(=O)c2ccccc21	5.7%	100.2%	62.4*	19.0%	+	-7.9%
SMILES	Sm TGR inh	Pf growth 96h	CHX counter	NS1 function inh	Shiga toxin inh	Pf growth 48h
COc1ccc(CCNC(=O)CCCn2c(=O)c3ccccc3n(CC(=O)Nc3cccc(C)c3)c2=O)cc1OC	-0.6%	nt	nt	nt	nt	nt
CCC(=O)Nc1ccc(C(=O)CSc2nc(N)cc(N)n2)cc1	2.3%	15.3%	-0.9	0.8%	0.7	113.6%
COc1ccc(-n2nnnc2SCC(=O)Nc2cc(OC)c([N+](=O)[O-])cc2C)cc1	-13.0%	2.94µM*	-1.1	1.4%	-4.5	?
Cc1ccc(C(=O)NCC(c2ccco2)S(=O)(=O)c2ccc(Cl)cc2)cc1C (centres undefined)	11.2µM*	nt	nt	nt	nt	nt
Cc1ccc(C2CCN(C(=O)Nc3ccccc3)C2)cc1 (centres undefined)	0.0%	-1.8%	39.1*	-82.6%	149.7*	64.0%
O=C(c1cc(COc2ccc(F)cc2F)on1)N1CCSCC1	14.7%	-7.9%	57.6*	?	85.1*	90.8%
CCOc1ccc(-n2nc(C(=O)NC3CCCCC3)c3ccccc3c2=O)cc1	0.1%	?	-3.0	2.2%	-5.4	?
CNC(=O)c1nnsc1S(=O)c1ccc(Cl)cc1 (centres undefined)	0.316µM*	?	55.3*	nt	98.2*	14.7µM*
Cc1ccc2c(c1)-c1nc(-c3ccc(Cl)cc3)cc(-c3coc4ccccc4c3=O)c1CO2	-9.3%	nt	nt	nt	nt	nt
CCC1(c2ccccc2)C(=O)N(C(=O)OC(C)(C)C)N1C(=O)OC(C)(C)C (centres undefined)	-25.2%	?	nt	nt	nt	13.1µM*
COc1ccc(CCNC(=O)COc2ccc([N+](=O)[O-])cc2)cc1	1.7%	15.1%[5.75 µM]	-2.3	-4.9%	9.9	3.7%
COc1ccc(-c2noc(-c3ccc(NCc4ccco4)c([N+](=O)[O-])c3)n2)cc1OC	3.5%	nt	nt	nt	nt	nt
CCOc1ccccc1N(C)S(=O)(=O)c1ccc2c(c1)N(C(C)=O)CCO2	6.7%	1.85µM*	-1.2	-4.3%	-11.8	-1.8%
COc1ccc(-c2cc3nc(C)c(CCC(=O)NCCc4ccc(Cl)cc4)c(C)n3n2)c(OC)c1	-0.4%	nt	nt	nt	nt	nt
O=C(CSc1ccc2nnc(-c3ccc(F)cc3)n2n1)NCc1ccco1	44.7µM*	30.1%	-4.0	2.3%	-4.9	8.1%
c1ccc2c(N3CCNCC3)nsc2c1	-21.7%	-22.9%	15.7*	-0.4%	7.6	13.1µM*
CCCCNc1ncnc2c1cnn2Cc1ccc(Cl)cc1	-9.3%	?	2.0	-34.4%	-10.1	-27.2%
CCCCCCCCCCCCCCCC[n+]1cccc2ccccc21	?	?	-8.6	-14.4%	-13.0	0.828µM*
O=C(CCl)Nc1nccs1	3.16µM*	?	6.6	-1.2%	-2.1	?

Source: PubChem BioAssay (National Center for Advancing Translational Sciences (NCATS))
